Whole data set: some 33,000 sequences, median “E-score (-0.5 to 0.5)” near -0.012, cut for the highest 2% near 0.27. The list comes from a sample in which the highest values are over-represented; it also holds similar and randomly drawn sequences.
Molecular target: T1, Vhr1 (UniProt P40522)
T1 sequence: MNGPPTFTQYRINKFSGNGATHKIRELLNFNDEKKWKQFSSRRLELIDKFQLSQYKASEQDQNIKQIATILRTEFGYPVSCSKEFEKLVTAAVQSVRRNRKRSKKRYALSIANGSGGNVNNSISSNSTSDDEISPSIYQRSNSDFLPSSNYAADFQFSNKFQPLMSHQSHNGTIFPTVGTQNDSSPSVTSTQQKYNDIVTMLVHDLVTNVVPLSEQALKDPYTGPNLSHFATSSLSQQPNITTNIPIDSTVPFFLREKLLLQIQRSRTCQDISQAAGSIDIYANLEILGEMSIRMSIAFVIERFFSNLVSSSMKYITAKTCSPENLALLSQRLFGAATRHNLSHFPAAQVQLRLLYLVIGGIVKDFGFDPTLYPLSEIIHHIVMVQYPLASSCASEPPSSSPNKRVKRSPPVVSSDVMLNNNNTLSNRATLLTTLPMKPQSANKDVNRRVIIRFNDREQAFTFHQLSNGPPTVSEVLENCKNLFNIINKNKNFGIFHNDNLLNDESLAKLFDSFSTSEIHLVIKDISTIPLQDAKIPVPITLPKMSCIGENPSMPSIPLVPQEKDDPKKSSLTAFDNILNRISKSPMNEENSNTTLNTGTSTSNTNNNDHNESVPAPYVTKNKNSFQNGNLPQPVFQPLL
Assay: PBM E-score (8-mer binding enrichment) (E-score (-0.5 to 0.5)); higher = stronger / more preferred TF binding
Details: protein concentration: 200 nM; construct: GST-full length
Method: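 Universal 'all 10-mer' protein binding microarrays (Agilent AMADID 015681) probed with GST-tagged S. cerevisiae TFs (full-length or DBD) made by in vitro transcription/translation (PURExpress), about 100-200 nM. Bound TF was detected with fluorescent anti-GST. Each ungapped 8-mer (which stands for itself and its reverse complement) is scored by the PBM enrichment score (E-score), a modified Wilcoxon-Mann-Whitney statistic from -0.5 to +0.5, computed with the Universal PBM Analysis Suite. Scale: above 0.35 generally sequence-specific binding.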

Row | Sequence | PBM E-score
1 | CCCTATCC | -0.0379
2 | ATAGTCAG | 0.333
3 | CACCAGAC | 0.309
4 | GCACAAGC | 0.0452
5 | ACCGGACT | -0.0358
6 | ATAGGGCG | -0.0674
7 | CTGGAATC | 0.104
8 | CACCCTCA | 0.0412
9 | GACTCCAA | 0.237
10 | AAGTCCGA | -0.205
11 | GATAATCA | 0.301
12 | CCTCTCGA | -0.142
13 | GCTCCTCA | -0.363
14 | CTAGTCAG | 0.247
15 | CTGTGTGC | 0.177
16 | ACACACCG | 0.223
17 | AGTAATCC | 0.0334
18 | GCTATATA | 0.0669
19 | CCGTGTTA | 0.152
20 | AAAGAATG | 0.0281
21 | TCCATGAA | 0.123
22 | CAAGAGTA | 0.167
23 | GAATCACA | 0.341
24 | GTTGAGTA | 0.147
25 | CTGGCTCA | 0.28

Row | Sequence | PBM E-score
26 | CGTCACAA | -0.0394
27 | ATAATATA | 0.3
28 | AAAAGCGC | -0.137
29 | CTTACCCA | 0.104
30 | GGATATGA | 0.289
31 | ATTCGGCC | 0.0234
32 | CCAGGGAG | 0.09
33 | CCGCCCGG | 0.0777
34 | AGTGATAG | -0.0174
35 | CCTCGCGC | -0.0292
36 | ACCCACCT | 0.0548
37 | AACTCCGC | -0.0635
38 | AGGATTCA | -0.0305
39 | ACAGCTCC | 0.0267
40 | AAGTCATG | 0.41
41 | CTCCCCCC | -0.0954
42 | CCCGCCAC | 0.321
43 | GCGCTAAA | -0.142
44 | AGACTCAG | 0.242
45 | CGAGACTA | 0.202
46 | CAAGGGCA | -0.168
47 | CGAATCCC | 0.00269
48 | GGAAAGCC | -0.0802
49 | GTGGTTCA | 0.254
50 | GTTCATTA | -0.0167

Row | Sequence | PBM E-score
51 | GCGGGTCA | 0.308
52 | ACGAGTCT | 0.0718
53 | CCGAATCC | 0.0952
54 | AATAGTCG | 0.148
55 | GTGATTCA | 0.408
56 | TAAGTACA | -0.0281
57 | ACTTGTTG | -0.0998
58 | ACTCGCTC | 0.282
59 | AGCTTCTA | -0.278
60 | CAAACGAG | 0.0174
61 | ACATAGTC | 0.272
62 | GCAGCAAC | 0.126
63 | AGATGACC | -0.0573
64 | AGACTGTG | -0.0209
65 | GAGATTTA | -0.176
66 | CGTGAGCC | 0.0956
67 | AACTCGCC | 0.00825
68 | CAGAATGA | 0.0955
69 | GGCTCCTA | -0.136
70 | ACCTGGAC | 0.0512
71 | ACACACAA | 0.226
72 | GCACACCC | 0.139
73 | CCAGTCCG | -0.0813
74 | ATGGTTCA | 0.366
75 | CACACAAA | 0.124

Row | Sequence | PBM E-score
76 | AAGACTCA | 0.317
77 | ACATGAGA | 0.273
78 | GCTGAGTA | 0.0378
79 | CTAATATA | -0.0362
80 | CATGTAGA | 0.00603
81 | CATTCACA | 0.00907
82 | AAGAAACA | -0.161
83 | GAGAGTCC | -0.0872
84 | AGGGTCAC | -0.0656
85 | TAGAGTAA | -0.082
86 | AATGCTAC | 0.072
87 | CTTTCACC | -0.204
88 | ACTACTAC | 0.232
89 | AAAGCGTA | -0.183
90 | ATTAGTGG | 0.141
91 | AGTCAGTC | 0.214
92 | ACTACCAT | 0.278
93 | AACCCACC | 0.313
94 | AAGTCAAC | -0.00442
95 | AGTCACCA | 0.426
96 | ATTGATTC | 0.171
97 | AGCCGCGG | 0.178
98 | ATGAATCA | 0.423
99 | AAGGGTGC | -0.0494
100 | ATAGCTCA | 0.0225

Row | Sequence | PBM E-score
101 | AGTAGTCA | 0.401
102 | GATTTTGA | 0.0345
103 | AATACCTC | 0.0406
104 | CCCCACCG | 0.188
105 | GACTAAGA | 0.0912
106 | GAGTGTAA | 0.0325
107 | ACTCGCTG | 0.0751
108 | CATCACCC | 0.103
109 | TAGGAAAA | -0.22
110 | CTCATAAC | 0.00985
111 | AGTCACTC | 0.428
112 | GCTACTCC | -0.145
113 | AGTGACCG | -0.117
114 | ATCACACC | 0.288
115 | AGAAGCGA | -0.0198
116 | CCGGTGGC | -0.0116
117 | TGATAGCA | 0.194
118 | ATTGTGAA | -0.0037
119 | ATTCAATA | -0.0197
120 | AACACAGG | 0.0235
121 | GGGCTTGA | -0.125
122 | ACACACAG | 0.353
123 | GCTAGCCA | -0.17
124 | ACCACCCA | 0.192
125 | GAGTGTTA | 0.00822

Row | Sequence | PBM E-score
126 | GCTAGAAA | -0.0866
127 | ATGTGTTA | 0.195
128 | GCGCGCAA | 0.3
129 | AGGATGAC | 0.112
130 | GGACGCTA | -0.324
131 | GATTCTCA | 0.078
132 | ACTCATCG | 0.304
133 | AACCCTGA | 0.286
134 | ATGTCTAG | 0.12
135 | GCTGCGCC | 0.0437
136 | AATGACTC | 0.463
137 | GATTATAC | 0.213
138 | ACTCAACG | 0.171
139 | GAGTGCGC | -0.0251
140 | AATCATTG | 0.283
141 | CCGATTTC | -0.129
142 | TTCCTCAA | -0.19
143 | CCGTCACA | -0.0936
144 | ATTTTATC | -0.13
145 | CCAGCGAG | 0.181
146 | ATGACGCG | 0.162
147 | AGATATGA | 0.161
148 | CCGCGCAA | -0.026
149 | AGCGGTCG | -0.301
150 | ACTCACCA | 0.378

Row | Sequence | PBM E-score
151 | AGATGACT | 0.435
152 | CTGCACAA | -0.0636
153 | TAACCTAA | -0.187
154 | AGATTCAA | -0.133
155 | ATGAGTTG | 0.173
156 | CTGTGTTA | 0.169
157 | AGTAGTCG | 0.292
158 | GCGGGTGA | 0.293
159 | CGAGCAGA | 0.0217
160 | CCTTCGCC | -0.031
161 | CCACTCCA | 0.0742
162 | AGGTGACA | 0.0488
163 | GGTTAGAC | -0.00016
164 | CTTGCTGC | -0.113
165 | CTCTTGGA | 0.0822
166 | AATCGATG | 0.107
167 | TCCCTGCA | 0.0302
168 | TCTGTTCA | 0.151
169 | GATGATGA | 0.144
170 | AGAGTCCC | -0.205
171 | CCATGCGA | 0.0318
172 | CTAGTCAC | 0.34
173 | CGAACTAG | -0.0301
174 | CACCTTAA | -0.0968
175 | CGGGGTCC | -0.227

— the supplement of paper PMC3334620
